# PubChem BioAssay (Tox21)
# A number with no mark means an inactive call. Results filed as inconclusive are left out. A call without a number means that no potency is given here. Active and inactive are the calls of the source. Unless noted, calls come from the whole dose curve; as a rule, active = well fitted curve in the direction sought with a large enough effect in the repeat runs; inconclusive = weak or mixed curves; inactive = no such curve, though single readings can be large; an effect the other way counts as inactive or inconclusive.
# Assays:
# [1] = A CellTox Green Cytotoxicity Assay to monitor cytotoxicity in HepG2 cells - 8 hour (AID 1224890); note: nearly all actives have a fitted effect of over 45% in size
# Outline: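 HepG2 cells, 600/well, preincubated 5 h with CellTox Green dye, then exposed to Tox21 compounds in DMSO at 37 C for up to 40 h. Dead-cell DNA fluorescence read at the indicated time point.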
# [2] = qHTS assay to identify small molecule antagonists of the estrogen receptor alpha (ER-alpha) signaling pathway using the BG1 cell line in the presence of 0.1 nM 17-beta-estradiol - cell viability counter screen (AID 1259241); note: nearly all actives have a fitted effect of over 40% in size; note: potency is the fitted concentration of half-maximal effect
# Outline: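 Cytotoxicity counter-screen: live-cell protease activity measured by fluorescence (30 min reagent step) in the same wells. Cells were VM7Luc4E2 with endogenous ER-alpha and ERE-driven luciferase, treated 22 hr at 37C alongside 0.1 nM 17beta-estradiol final.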
# [3] = qHTS assay to identify small molecule HDAC inhibitors (AID 1259364); note: top concentration of the series differs between compounds; nearly all actives have a fitted effect of over 45% in size
# Outline: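 Wild-type HCT-116 cells, plated overnight at 37 C, exposed to compounds 2 hr at 37 C; luminogenic HDAC-Glo substrate then added 30 min at room temperature. Luminescence reports relative endogenous class I/II HDAC activity.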
# [4] = qHTS assay to identify small molecule HDAC inhibitors - cell viability counter screen (AID 1259365); note: nearly all actives have a fitted effect of over 50% in size; note: potency is the fitted concentration of half-maximal effect; for activity change, negative = cytotoxicity: series mostly up to about 92 µM
# Outline: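 CellTiter-Glo luminescence (30 min, room temperature) reported viability after a 2 h compound exposure at 37 C. Cells: wild-type HCT-116, 1,500 per well, seeded the night before.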
# [5] = qHTS assay to identify small molecule agonists of the sonic hedgehog signaling (Shh) pathway - cell viability counter screen (AID 1259366); note: nearly all actives have a fitted effect of over 50% in size; note: potency is the fitted concentration of half-maximal effect
# Outline: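 Cytotoxicity counter screen: CellTiter-Fluor reagent added after 23 h compound exposure, then 1 h at 37C and fluorescence read. Cells were 3T3 Gli1-Luc, seeded 2,000 per well and dosed 4 h post-plating.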
# [6] = qHTS assay to identify small molecule antagonists of the sonic hedgehog signaling (Shh) pathway - cell viability counter screen (AID 1259367); note: nearly all actives have a fitted effect of over 55% in size; note: potency is the fitted concentration of half-maximal effect
# Outline: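 Using CellTiter-Fluor, viability of Gli1-Luc reporter 3T3 cells is read by fluorescence in the wells used for the Shh luciferase assay. Treatment lasts 23 hr with conditioned medium, then reagent 1 hr at 37C.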
# [7] = qHTS assay to identify small molecule antagonists of the androgen receptor (AR) signaling pathway using the MDA cell line in the presence of 0.5 nM R1881 - cell viability counter screen (AID 1259242); note: nearly all actives have a fitted effect of over 45% in size
# Outline: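 MDA-kb2 cells (MMTV-luciferase, AR/GR responsive) were treated with compounds plus 0.5 nM R1881 (final) for 16 hr at 37C, 0% CO2. Viability was then read in the same wells as live-cell protease fluorescence (CellTiter-Fluor, 30 min).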
# [8] = molecular target: Estrogen receptor (Homo sapiens) (UniProt P03372); assay: qHTS assay to identify small molecule antagonists of the estrogen receptor alpha (ER-alpha) signaling pathway using the BG1 cell line in the presence of 0.1 nM 17-beta-estradiol (AID 1259244); note: nearly all actives have a fitted effect of over 50% in size; note: potency is the fitted concentration of half-maximal effect
# Outline: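 VM7Luc4E2 cells (endogenous full-length ER-alpha, 4×ERE-luciferase), kept 5 days in phenol red-free, charcoal-stripped FBS medium; 4,000 cells/well. Compounds added with 0.1 nM (final) 17beta-estradiol, 22 hr at 37C; luminescence read with ONE-Glo after 30 min.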
# [9] = qHTS assay to identify small molecule phospholipidosis (PLD) inducers (AID 1259344; active = well fitted curve in the direction sought with a large enough effect; an effect the other way counts as inactive or inconclusive)
# Outline: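 Fluorescent phospholipid staining (LipidTOX Red) measured by automated microscopy in fixed HepG2 cells after 24 h treatment; nuclei counterstained with Hoechst 33342; amiodarone as reference inducer.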
# [10] = molecular target: Androgen receptor (Homo sapiens) (UniProt P10275); assay: qHTS assay to identify small molecule antagonists of the androgen receptor (AR) signaling pathway using the MDA cell line in the presence of 0.5 nM R1881 (AID 1259243); note: nearly all actives have a fitted effect of over 50% in size
# Outline: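 MDA-kb2 cells (MMTV-luciferase, responsive to AR and GR) at 3,000/well, rested 5 h at 37C, 0% CO2, then given compounds plus 0.5 nM R1881 (final) for 16 hr. Luciferase read with ONE-Glo after 30 min at room temperature.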
# Chain of Estrogen receptor (Homo sapiens) (P03372 whole entry, looked up): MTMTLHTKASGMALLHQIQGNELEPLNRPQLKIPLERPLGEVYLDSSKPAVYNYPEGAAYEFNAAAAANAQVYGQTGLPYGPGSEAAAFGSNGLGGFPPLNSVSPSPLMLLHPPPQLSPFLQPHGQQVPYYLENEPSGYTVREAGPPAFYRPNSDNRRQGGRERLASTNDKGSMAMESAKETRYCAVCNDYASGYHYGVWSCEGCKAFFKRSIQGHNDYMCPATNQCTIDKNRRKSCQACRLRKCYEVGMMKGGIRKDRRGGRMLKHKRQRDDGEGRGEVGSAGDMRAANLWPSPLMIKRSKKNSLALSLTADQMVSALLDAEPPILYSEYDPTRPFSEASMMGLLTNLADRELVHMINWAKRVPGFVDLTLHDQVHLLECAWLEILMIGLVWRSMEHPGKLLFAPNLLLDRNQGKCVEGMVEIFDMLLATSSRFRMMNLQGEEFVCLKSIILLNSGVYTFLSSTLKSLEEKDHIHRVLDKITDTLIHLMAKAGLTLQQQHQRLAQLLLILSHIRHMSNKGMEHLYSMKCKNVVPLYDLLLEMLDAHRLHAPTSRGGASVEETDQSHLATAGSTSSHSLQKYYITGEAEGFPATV
# Chain of Androgen receptor (Homo sapiens) (P10275 whole entry, looked up): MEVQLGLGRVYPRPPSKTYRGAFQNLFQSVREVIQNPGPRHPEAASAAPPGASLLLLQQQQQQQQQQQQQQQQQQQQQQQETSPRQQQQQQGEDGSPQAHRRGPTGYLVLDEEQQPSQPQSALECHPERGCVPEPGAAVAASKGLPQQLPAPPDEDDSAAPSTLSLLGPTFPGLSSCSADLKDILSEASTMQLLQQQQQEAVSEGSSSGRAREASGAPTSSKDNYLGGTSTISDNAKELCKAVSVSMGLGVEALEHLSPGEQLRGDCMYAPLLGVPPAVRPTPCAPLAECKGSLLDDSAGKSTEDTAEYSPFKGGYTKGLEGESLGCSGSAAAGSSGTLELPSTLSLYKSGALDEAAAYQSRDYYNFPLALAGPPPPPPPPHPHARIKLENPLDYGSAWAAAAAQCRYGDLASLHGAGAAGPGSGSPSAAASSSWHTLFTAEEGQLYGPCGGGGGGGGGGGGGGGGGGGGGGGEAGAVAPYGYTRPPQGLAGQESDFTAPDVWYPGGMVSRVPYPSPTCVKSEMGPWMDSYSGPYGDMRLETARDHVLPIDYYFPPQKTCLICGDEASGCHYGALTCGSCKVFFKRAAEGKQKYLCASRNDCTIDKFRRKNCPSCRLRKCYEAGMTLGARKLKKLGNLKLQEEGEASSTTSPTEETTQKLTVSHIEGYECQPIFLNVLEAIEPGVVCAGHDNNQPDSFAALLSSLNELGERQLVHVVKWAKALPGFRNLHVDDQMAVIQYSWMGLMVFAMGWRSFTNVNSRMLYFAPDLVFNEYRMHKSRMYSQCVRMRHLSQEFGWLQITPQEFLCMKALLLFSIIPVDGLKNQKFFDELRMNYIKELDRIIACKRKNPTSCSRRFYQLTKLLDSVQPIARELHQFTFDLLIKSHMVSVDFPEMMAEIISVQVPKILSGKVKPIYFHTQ
smiles,measurement,setting,value
CCC(Cc1ccccc1)(C(=O)c1ccc(N2CCOCC2)cc1)N(C)C (stereo not given),Potency,[1],inactive
same,Potency,[2],inactive
same,Potency,[3],inactive
same,Potency,[4],inactive
same,Potency,[5],inactive
same,Potency,[6],inactive
CN1CCCN=C1/C=C/c1cccs1,Potency,[1],inactive
same,Potency,[7],inactive
same,Potency,[8],inactive
same,outcome,[9],inactive
same,Potency,[3],inactive
same,Potency,[4],inactive
same,Potency,[5],inactive
same,Potency,[6],inactive
COc1ccccc1N=Nc1c(S(=O)(=O)O)cc2cc(S(=O)(=O)O)cc(NC(C)=O)c2c1O,Potency,[1],inactive
same,Potency,[2],22.9 µM (active)
same,Potency,[3],inactive
same,Potency,[4],25.7 µM (active)
same,Potency,[5],25.7 µM (active)
same,Potency,[6],25.7 µM (active)
CC(C)(CCl)c1ccccc1,Potency,[1],inactive
same,Potency,[2],inactive
same,Potency,[8],inactive
same,Potency,[3],inactive
same,Potency,[4],inactive
same,Potency,[5],inactive
O=C1NCCN1,Potency,[1],inactive
same,Potency,[2],inactive
same,Potency,[8],inactive
same,Potency,[3],inactive
same,Potency,[4],inactive
same,Potency,[5],inactive
same,Potency,[6],inactive
CCCCC(CC)CNCC(CC)CCCC (stereo not given),Potency,[1],inactive
same,Potency,[2],inactive
same,Potency,[3],inactive
same,Potency,[4],inactive
same,Potency,[5],inactive
same,Potency,[6],inactive
CCn1nc(C)c2c1C(=O)NCC(c1ccc(O)cc1)=N2,Potency,[1],inactive
same,Potency,[2],inactive
same,Potency,[8],inactive
same,Potency,[3],inactive
same,Potency,[4],inactive
same,Potency,[5],inactive
same,Potency,[6],inactive
O=C(O)Cc1ccc(-c2ccccc2)cc1,Potency,[1],inactive
same,Potency,[7],inactive
same,Potency,[10],inactive
same,Potency,[8],inactive
same,outcome,[9],inactive
same,Potency,[4],inactive
same,Potency,[5],inactive
ON(Cc1ccccc1)Cc1ccccc1,Potency,[1],inactive
same,Potency,[2],inactive
same,Potency,[8],inactive
same,Potency,[4],inactive
same,Potency,[5],inactive
same,Potency,[6],inactive
[O]=[Bi],cytotoxicity increase,[1],2.13% [at 6.97 µM]
same,"activity change, negative = cytotoxicity",[2],-2.05% [at 8.39 µM]
same,"activity change, negative = inhibition",[3],9.82% [at 8.39 µM]
same,"viability change, negative = cytotoxic",[5],11.3% [at 8.39 µM]
CC1=CC(O)CC(C)(C)C1 (stereo not given),Potency,[1],inactive
same,Potency,[2],inactive
same,Potency,[8],inactive
same,Potency,[4],inactive
same,Potency,[5],inactive
same,Potency,[6],inactive
CSc1ccc(Oc2ccc(S(N)(=O)=O)cc2CN(C)C)cc1C,Potency,[1],inactive
same,Potency,[7],inactive
same,Potency,[8],68.6 µM (active)
same,Potency,[3],inactive
same,Potency,[4],inactive
CCCCCCCCCOC(C)=O,Potency,[1],inactive
same,Potency,[7],inactive
same,Potency,[8],inactive
same,Potency,[3],inactive
same,Potency,[4],inactive
same,Potency,[5],inactive
CCCCN(CCCC)CCCOC(=O)c1ccc(N)cc1,Potency,[1],inactive
same,Potency,[2],inactive
same,outcome,[9],inactive
same,Potency,[3],inactive
same,Potency,[4],inactive
same,Potency,[5],inactive
same,Potency,[6],inactive
COC(=O)[C@@H]1CC2=CC(=O)CC[C@]2(C)[C@@]23O[C@@H]2C[C@@]2(C)[C@@H](CC[C@@]24CCC(=O)O4)[C@H]13,Potency,[1],inactive
same,Potency,[7],inactive
same,Potency,[8],inactive
same,outcome,[9],inactive
same,Potency,[3],inactive
same,Potency,[4],inactive
same,Potency,[5],inactive
same,Potency,[6],inactive
